In PubChem BioAssay AID652115 (Broad Institute, 2013):
Values joined by “and” are separate entries in the source; they are usually repeats but may differ in a detail not shown here. Equal values may be shown once. Out of some 330,000 compounds screened, about 3,800 (1.2%) were called active. Many of the other results were omitted from the sample, so actives are more common in it than they were. Values without a mark were called inactive. Cut-off read from the data, not from the text of the source: active = inhibition above about 15%; inconclusive = no clear call, values can overlap the other calls; inactive = below that.

Biological target: NAD-dependent protein deacylase sirtuin-5, mitochondrial (Homo sapiens) (UniProt Q9NXA8)
Experiment: blockers of sirtuin-5 deacylase activity – biochemical, fluorescence imaging, single point, set 5, primary screen (AID 652115)
Conditions: Purified SirT5, succinyl-peptide AMC, trypsin-coupled fluorescence; at 15 µM; hits give high values

NAD-dependent protein deacylase sirtuin-5, mitochondrial (Homo sapiens), sequence (Q9NXA8 whole entry, looked up): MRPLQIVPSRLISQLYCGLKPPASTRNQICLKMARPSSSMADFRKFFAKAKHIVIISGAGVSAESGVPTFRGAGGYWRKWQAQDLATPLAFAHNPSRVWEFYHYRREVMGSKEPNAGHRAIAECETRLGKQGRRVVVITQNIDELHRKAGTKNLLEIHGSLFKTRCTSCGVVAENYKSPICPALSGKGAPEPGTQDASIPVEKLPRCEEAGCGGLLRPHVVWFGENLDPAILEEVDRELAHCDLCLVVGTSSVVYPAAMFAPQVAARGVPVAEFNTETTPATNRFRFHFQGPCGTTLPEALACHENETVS

SMILES	inhibition
C[C@H](O)C#Cc1ccc2c(c1)O[C@H](CN(C)Cc1ccccn1)[C@@H](C)CN([C@@H](C)CO)S2(=O)=O	2.94%
COc1cccc(S(=O)(=O)N2CCC3(CC2)CN[C@H](CO)c2c3c3ccc(OC)cc3n2C)c1	1.64%
CCCNC(=O)N1[C@H](CO)[C@@H]2c3ccccc3N(C(=O)C3CC3)C[C@@H]21	1.05%
O=C(O)CCCN1C(=O)C2C3c4ccccc4C(c4ccccc43)[C@@H]2C1=O (stereo not given in full)	-0.491%
C[C@@H]1CN([C@H](C)CO)C(=O)c2cc(C#CC3CCCC3)cnc2O[C@H]1CN(C)S(C)(=O)=O	-4.07%
O=C(Nc1ccc(C(F)(F)F)cc1)N[C@@H]1CC[C@H](CCNC(=O)c2ccccc2F)O[C@@H]1CO	0.363%
CN1C(=O)c2cc(NC(=O)C3CCOCC3)ccc2OC[C@H]2O[C@@H](CC(=O)NCC3CCCCC3)CC[C@@H]21	12.7%
C[C@@H]1CN([C@@H](C)CO)C(=O)c2cc(NS(C)(=O)=O)ccc2O[C@@H](C)CCCCO[C@@H]1CN(C)C(=O)c1ccccc1	0.623%
C=CCN1C(=O)C(O)(CC(=O)c2ccccn2)c2ccccc21 (stereo not given)	26.6% (active)
CCN1/C(=C\c2ccc3ccccc3[n+]2CC)Sc2cc(C)ccc21	28.6% (active)
COc1cc(OC)c(OC)cc1CN1CCN(C(=O)c2cccc3ccccc23)CC1	-1.16%
CC(C)Oc1ccc(C(=O)NCC(=O)Nc2ccc3c(c2)CCC3)cc1	-4.19%
COc1ccccc1OCc1nnc(SCC(N)=O)n1-c1ccccc1	-0.045%
COc1ccccc1NC(=O)CCCc1c[nH]c2ccccc12	-1.4%
O=C(NC1CCCC1)[C@H]1[C@H](CO)[C@H]2Cn3c(ccc(-c4ccccc4F)c3=O)[C@@H]1N2C(=O)CC1CC1	-18.6%
CN1C(=O)c2cc(NC(=O)NC3CCCC3)ccc2OC[C@@H]2O[C@@H](CC(=O)O)CC[C@H]21	-7.32%
Cc1ccc(-c2csc(NC(=O)Cn3[nH]c(=O)c4ccccc4c3=O)n2)cc1	112% (active)
Nc1[nH]c(C(=O)c2ccccc2)c(-c2ccc(Cl)cc2Cl)c1C(=O)c1ccccc1	1.08%
C[C@@H]1CCCCO[C@@H](CN(C)Cc2ccc3c(c2)OCO3)[C@@H](C)CN([C@@H](C)CO)C(=O)c2cc(NC(=O)Nc3ccccc3)ccc2O1	0.341%
Cc1occc1C(=O)NNC(=S)NCC(C)C	19.4% (active)
COc1ccccc1NC(=O)N[C@H]1C=C[C@H](CC(=O)N[C@@H](C)c2ccccc2)O[C@H]1CO	-1.94%
CC(=O)Oc1ccc2c(=O)oc(-c3ccc([N+](=O)[O-])cc3)nc2c1	-2.32%

SMILES	inhibition
CC=Cc1ccc2n(c1=O)C[C@@H]1[C@@H](CO)[C@H](C(=O)NC3CCCC3)[C@H]2N1C(=O)c1cnccn1 (mixture of isomers)	-1.91%
CCCC#Cc1ccc([C@H]2[C@@H](CO)N3CCCCN(S(=O)(=O)Cc4ccccc4)C[C@H]23)cc1	37.3% (active)
CN(c1ccccc1)S(=O)(=O)c1ccc2[nH]c(=O)[nH]c2c1	-0.22%
C[C@@H]1CN([C@@H](C)CO)C(=O)c2cccc(NC(=O)c3cnccn3)c2O[C@H]1CN(C)Cc1ccc(-c2ccccc2)cc1	-1.19%
O=C(CN1CCOCC1)N1CCCCN2[C@@H](CO)[C@H](c3ccc(-c4ccccc4)cc3)[C@@H]2C1	-2%
C=CCC1=C/C(=C\c2c(N)n3nc(CC(=O)N4CCOCC4)sc3nc2=O)C=C(OC)C1=O	31.6% (active)
CCC(=O)N1C[C@@H](C)[C@H](OC)CN(C)C(=O)c2cc(NC(=O)NC3CCCC3)ccc2OC[C@H]1C	3.98%
COc1ccccc1CN1[C@H](CO)[C@H](c2ccccc2)C12CN(C(=O)c1ccccn1)C2	-0.913%
C[C@H](CO)N1C[C@H](C)[C@@H](CN(C)S(=O)(=O)c2ccccc2F)Oc2ncc(C#Cc3ccccc3F)cc2C1=O	2.94%
C[C@H](CO)N1C[C@H](C)[C@H](CN(C)C(=O)Nc2ccc3c(c2)OCO3)Oc2cc(C#Cc3ccncc3)ccc2S1(=O)=O	-1.42%
Cc1noc(C)c1NC(=O)N[C@@H]1C=C[C@@H](CC(=O)Nc2ccccc2)O[C@H]1CO	32.2% (active)
CN(Cc1cccc2ncccc12)C(=O)CC1C(=O)NCCN1Cc1ccc(F)cc1 (stereo not given)	7.41%
O=S(=O)(c1ccccc1)N1C[C@@H]2[C@H](c3ccccc31)[C@H](CO)N2Cc1ccccn1	1.34%
Cc1ccc(NC(=O)C2CC(=O)N(c3ccc4c(c3)OCCO4)C2)cc1S(=O)(=O)N1CCCCCC1 (stereo not given)	15.7% (active)
C[C@H]1CN([C@@H](C)CO)C(=O)Cc2cc(NC(=O)Nc3ccc4c(c3)OCO4)ccc2O[C@H]1CN(C)CC1CC1	-1.18%
CCCNC(=O)N1[C@@H](C#N)[C@H](c2ccc(-c3ccc(C(=O)N(C)C)cc3)cc2)[C@@H]1CO	4.75%
CCC(=O)Nc1ccc2c(c1)C(=O)N(C)[C@H]1CC[C@H](CC(=O)NCC3CCCCC3)O[C@H]1CO2	-3.85%
C[C@@H]1CN([C@@H](C)CO)C(=O)c2c(c3ccccc3n2C)-c2ccccc2CO[C@@H]1CN(C)S(=O)(=O)c1ccc(F)cc1	3.02%
O=C(Nc1ccc(F)cc1)N[C@H]1CC[C@H](CCn2cc(-c3ccc(F)cc3)nn2)O[C@@H]1CO	3.97%
C[C@@H]1CCCCO[C@@H](CN(C)Cc2ccc3c(c2)OCO3)[C@H](C)CN([C@@H](C)CO)C(=O)c2cc(NS(C)(=O)=O)ccc2O1	-3.83%
CCCN1C[C@@H](C)[C@@H](OC)CN(C)C(=O)c2cc(NC(=O)NC3CCCCC3)ccc2OC[C@H]1C	0.947%
COCC#Cc1cnc2c(c1)C(=O)N([C@@H](C)CO)C[C@@H](C)[C@@H](CN(C)S(=O)(=O)c1cccc(OC)c1)O2	-3.81%

SMILES	inhibition
Cc1cccc(CN(C)C[C@H]2OCc3cn(nn3)CCCC(=O)N([C@@H](C)CO)C[C@H]2C)c1	-2.48%
O=C(C[C@@H]1CC[C@H](NC(=O)Nc2ccc3c(c2)OCO3)[C@H](CO)O1)NCc1ccccc1	-2.1%
Cc1ccc(C(=O)COC(=O)CCN2C(=O)C3C4CCC(C4)C3C2=O)cc1C (stereo not given)	-2.42%
O=C(O)C(c1ccccc1)N1C(=O)/C(=C\c2ccc(-c3cccc(Cl)c3)o2)SC1=S (stereo not given)	43.9% (active)
CO[C@@H]1CN(C)C(=O)c2ccc(NC(=O)C3CCCCC3)cc2OC[C@@H](C)N(Cc2nccs2)C[C@@H]1C	3.01%
C[C@H](CO)N1C[C@H](C)[C@H](CN(C)C(=O)c2ccccn2)Oc2ncc(-c3ccccc3F)cc2C1=O	0.464%
CCCc1nnc(NC(=O)CCC(=O)N2CCN(S(=O)(=O)c3ccc(OC)cc3)CC2)s1	1.56%
O=C(NNc1ncnc2c1cnn2-c1ccccc1)c1ccco1	16.9% (active)
C[C@@H]1CN([C@H](C)CO)C(=O)Cc2cc(NC(=O)Cc3cn(C)c4ccccc34)ccc2O[C@@H]1CN(C)S(=O)(=O)c1ccccc1	0.96%
CCCN1[C@H](C(=O)NC2Cc3ccccc3C2)[C@@H](CO)[C@@H]2Cn3c(cccc3=O)[C@@H]21	2.03%
COc1ccc2c3c(n(C)c2c1)[C@@H](CO)N(Cc1ccncc1)CC31CN(C(=O)C2CCC2)C1	2.18%
Cc1nc(N2[C@H](CO)[C@H](c3ccccc3)[C@H]2CNCC2CCCCC2)sc1C	5.49%
O=C(C[C@@H]1CC[C@@H]2[C@H](COC[C@H](O)CN2Cc2cccc(F)c2)O1)NCc1ccncc1	-0.883%
COc1ccc(NC(=O)Nc2ccc3c(c2)C(=O)N([C@@H](C)CO)C[C@@H](C)[C@@H](CN(C)C(=O)CCCN(C)C)OCCCC[C@@H](C)O3)cc1	-2.34%
C[C@H](CO)N1C[C@H](C)[C@@H](CN(C)S(C)(=O)=O)OCCCC[C@H](C)Oc2ccc(NC(=O)Nc3cccc4ccccc34)cc2C1=O	-3.3%
COc1ccc(S(=O)(=O)Nc2ccc3c(c2)C(=O)N([C@H](C)CO)C[C@H](C)[C@@H](CN(C)Cc2ccc(-c4ccccc4)cc2)O3)cc1	16.6% (active)
Cc1c(C(=O)NCCN2CCOCC2)sc2nc(-c3ccc(F)cc3)cn12	26.8% (active)
C[C@H]1CN([C@@H](C)CO)S(=O)(=O)c2ccc(-c3cccc(F)c3)cc2O[C@@H]1CN(C)C	-1.74% and 0.129% and -10.4%
CCN(CC(=O)NC1CCS(=O)(=O)C1)S(=O)(=O)c1ccccc1 (stereo not given)	20.8% (active)
CO[C@H]1CN(C)C(=O)c2ccc(NS(=O)(=O)c3cn(C)cn3)cc2OC[C@@H](C)N(CC2CC2)C[C@H]1C	10.4%
Cc1sc(NC(=O)c2ccc3ncsc3c2)c(C(N)=O)c1C	-6.86%
